# Compound activity from PubChem.
# Rows were chosen to be rich in hits. Some 21% of all compounds tested hit in one or more screens of this group.
# CHX counter: affects cycloheximide protein synthesis inhibition readout, counter-screen | cell reporter, cycloheximide protein synthesis inhibition counterscreen | hit rate 12% among 300,000 | max response, % | AID 2314; in the data active means max response mostly above about 13%, no sharp cut-off; inactive means mostly below about 14%; further: read at 38.3 µM for the half of the compounds with a filed dose; 0% is about no effect
# Shiga toxin inh: inhibitors of Shiga toxin in Vero cells. Vero cells, Shiga toxin protein synthesis inhibition reporter. inhibition, % at 38.7 µM. hit rate 9.2% among 290,000; in the data active means inhibition mostly above about 28%, no sharp cut-off; inactive means mostly below about 43%; further: 0% is about no effect
# Pf growth 48h: inhibits P. falciparum growth in the first generation, 48 h | P. falciparum luciferase growth in erythrocytes, 48 h | Potency, µM (titrated, usually from 28.7 µM), for inactives: at the highest dose activity change, negative = inhibition, hits mostly inhibitors | hit rate 5.9% among 310,000 | AID 504832; further: potency means the concentration at half of the fitted maximal effect; on the % scale 0 is the no-effect control and ±100 the full control effect
#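 Firefly luciferase activity from engineered P. falciparum reports growth; inhibitors lower the luminescent signal. Cultures contained 2% hematocrit erythrocytes at 0.1% final parasitemia.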
# NS1 function inh: inhibitors of influenza NS1 protein function. Potency, µM (doses to about 46.1 µM), without a hit: at the top dose activity, positive = more growth. hit rate 0.4% among 270,000. AID 2326; calls by dose curve; further: potency means the concentration at half of the fitted maximal effect; actives are rising curves; nearly all actives have a fitted effect of over 50% in size
#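 Compounds were scored for reversing the slow growth caused by influenza A NS1 in S. cerevisiae, measured by optical density at 600 nm. Assay medium contained 2% galactose at pH 6.0; NS1-free yeast of the same strain were the positive control.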
# Pf growth 96h: P. falciparum growth inhibition at 96 hours; AID 504834; P. falciparum luciferase reporter growth, 96 h; hit rate 6.9% among 320,000; Potency, µM (top dose mostly 28.7 µM), inactives show top-dose activity change, negative = inhibition, hits mostly inhibitors; further: potency means the concentration at half of the fitted maximal effect; on the % scale 0 is the no-effect control and ±100 the full control effect
#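 P. falciparum expressing integrated firefly luciferase grown in erythrocytes (2% hematocrit, 0.05% parasitemia final) with compounds for 96 hours at 37 C, 5% CO2. Growth inhibition read as loss of luminescence after adding luciferase detection reagent.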
# Starred values were filed as active, the others as inactive; i = inactive; ? = inconclusive; nt = no result given; [ ] = another dose, or the depositor's remark. Unless noted, the call rests on the fitted dose curve; in most records, active means well fitted inhibition curve with a large enough effect; inconclusive means small, poorly fitted or top-dose-only effect, or another doubt; inactive means no such curve, though single readings can be large or run the other way.
SMILES,CHX counter,Shiga toxin inh,Pf growth 48h,NS1 function inh,Pf growth 96h
CN(C)c1cccc(C(=O)OCc2cc(=O)oc3cc(O)ccc23)c1,16.5*,49.4,11.7µM*,-2.8%,nt
CCN(Cc1nc(-c2ccccc2)no1)C(=O)c1ccco1,0.7,-5.6,14.2%,-3.4%,-5.3%
CCOc1ccccc1NC=C1C(=O)OC(C)(C)OC1=O,1.5,21.2,30.5%,-10.9%,67.2%
O=C(O)c1ccccc1C(=O)NNc1ccc(Cl)cc1Cl,4.9,23.4,-9.5%,-8.5%,15.4%
Cn1c(N)c(C(=O)COC(=O)CSc2cccc3cccc(Cl)c23)c(=O)n(C)c1=O,4.2,-12.5,4.5%,4.2%,17.2%
Fc1ccc(Nc2ccc3ccccc3n2)c(F)c1,13.4,28.4,255.7%,1.6%,224.9%
CC12CCC(C(=O)N(CC3CO3)C1=O)C2(C)C (configuration not stated),-1.6,-3.3,18.4%,-1.4%,26.3%
CC1(C(=O)O)COC(c2ccc(Cl)cc2)OC1 (configuration not stated),-1.4,-4.1,2.94µM*,5.9%,7.2%
CC(=O)Nc1ccc(NC(=O)CSc2nnc3ccc(-c4ccc(F)cc4)nn23)cc1,-3.7,-4.4,26.3%,4.0%,49.9%
CC1CCc2nn(CC(=O)Nc3ccc(F)cc3F)cc2C1 (configuration not stated),-0.8,13.3,11.6%,-8.3%,2.94µM*
CN(C)S(=O)(=O)c1ccc(N2CCCC2)c(C(=O)N2CCN(S(=O)(=O)c3ccccc3F)CC2)c1,nt,nt,?,nt,-29.8%
CC[C@H](C)[C@H](NC(=O)[C@H](Cc1ccc(O)cc1)NC(=O)[C@@H]1CCCN1C(=O)[C@H](CCCCN)NC(=O)[C@@H](N)CCCCN)C(=O)N[C@@H](CC(C)C)C(=O)O,-4.2,24.4,nt,nt,nt
O=C(Nc1ccccc1)NC1CCCCC1,51.3*,49.0*,nt,-2.4%,45.0%
COc1ccc2c(c1)[nH]c1c(=O)n(/N=C/c3ccc(OC)c(CN4CCCC4)c3)cnc12,-1.6,15.1,4.15µM*,2.9%,?
CCn1c(SCC(=O)N(C)C)nc2cc(S(=O)(=O)N3CCOCC3)ccc21,nt,nt,25.4%,nt,?
COc1cccc2sc(N(C)c3ccccc3)nc12,61.5*,86.2,nt,-20.7%,-6.0%
COc1ccc(C(=O)NCCn2cc(SCC(=O)Nc3cc(C)on3)c3ccccc32)cc1OC,-2.7,-23.2,-25.6%,1.9%,-22.2%
COC(=O)[C@@]1(Cc2ccc(F)cc2)[C@H]2c3cc(C(=O)N(C)C)n(Cc4ccc(OC)c(OC)c4)c3C[C@H]2CN1C(=O)c1ccccc1,-3.7,-7.3,?,-14.4%,5.22µM*
COc1cc(NS(=O)(=O)c2ccc(NC(=O)C34CC5CC(CC(C5)C3)C4)cc2)ncn1,-0.8,25.9,?,2.6%,58.1%
C=CCn1cccc(C(=O)Nc2ccc(OC)c(Cl)c2)c1=O,24.1*,54.1*,-3.6%,-8.0%,-2.8%
COc1ccc2c(COC(=O)CNS(=O)(=O)c3ccc(C)c(C)c3)cc(=O)oc2c1,nt,nt,?,nt,4.9%
Cc1ccc(C2=[N+]([O-])C3(CCCCC/C3=N\NC(N)=S)N(O)C2(C)C)o1 (configuration not stated),-5.2,-12.3,nt,-8.7%,-21.7%
COc1cc(OC)cc(-c2ncc3ccccn23)c1,11.0,16.6,-0.2%,-4.1%,-17.5%
CCCOc1ccccc1C1NC(=O)NC(C)=C1C(=O)OCCOC(C)C (configuration not stated),-11.4,-13.1,?,-0.9%,11.7µM*
Cc1ccc(NC(=O)CN(C)C(=S)NC2CC2)cc1,-1.3,-7.6,?,nt,-30.4%[5.75 µM]
SMILES,CHX counter,Shiga toxin inh,Pf growth 48h,NS1 function inh,Pf growth 96h
Cc1cccc(-n2nc([N+](=O)[O-])c(=NCc3cccnc3)n2O)c1,24.0,16.3,?,-18.4%,?
N#Cc1nc(-c2cccs2)oc1NCc1ccc(Cl)cc1,10.4,9.4,?,-19.1%,1.4%
CCOc1ccc(/C=N/NC(=O)Cc2csc(Nc3cccc(C(F)(F)F)c3)n2)c(OCC)c1,1.8,-14.3,56.6%,22.0%,37.5%
CCn1cc(C(=O)NCc2ccco2)c(=O)c2ccc(C)nc21,-4.6,-3.8,-11.2%,-3.7%,0.5%
CCOC(=O)c1cc(-c2ccccc2)sc1NC(=O)C(C)OC(=O)c1cccnc1Cl (configuration not stated),-2.5,-15.4,-3.6%,-4.7%,9.28µM*
CCOCCCn1c(=S)[nH]c2cc(C(=O)N3CCN(c4ccccc4)CC3)ccc2c1=O,-2.6,-6.4,18.8%,6.1%,14.7µM*
Cc1cccc(OCc2nc(C#N)c(N3CC(C)CC(C)C3)o2)c1 (configuration not stated),-5.5,-3.0,nt,-11.6%,13.1µM*
COC(=O)CN(c1ccc(OCc2ccccc2)cc1)S(C)(=O)=O,-3.3,34.3,-18.0%[5.75 µM],-8.4%,46.5%[1.15 µM]
OC1(c2ccccc2)CCN(Cc2ccccc2)CC1,10.2,-13.7,3.3%,nt,?
C/C=C(\C)CN1CCC(Oc2cccc(C(=O)NCc3ccccn3)c2)CC1,5.3,-4.1,-17.5%,-0.4%,-10.8%
CC(=O)n1cc([C@@H]2C=C(C(=O)N3CCOCC3)O[C@H](OCCCCO)C2)c2ccccc21,-2.3,-12.0,?,0.1%,8.6%
CCCCCCc1cc2cc(/C(N)=N/NC(=O)c3ccncc3)c(=O)oc2cc1O,nt,nt,3.29µM*,nt,20.5%
Cc1c(NC(=O)C(C)OC(=O)C23CC4CC(CC(Br)(C4)C2)C3)c(=O)n(-c2ccccc2)n1C (configuration not stated),-1.8,-6.3,15.4%,3.6%,-4.8%
Cc1ccc(Cn2nc(-c3ccccc3)nc2-c2ccccc2)cc1,44.9*,121.5*,46.3%,-1.0%,151.8%
CCC(=O)N1CCN(c2ccc(NC(=O)c3ccc4c(c3)OCCO4)cc2)CC1,19.2*,35.6,-10.9%,nt,105.8%
N#CCN1C(=O)C2CCCN2c2ccc(S(=O)(=O)N3CCOCC3)cc21 (configuration not stated),-5.8,-2.8,?,20.9%,-8.1%
N#CCCn1cc(C(CC(=O)c2ccccc2)C(=O)O)c2ccccc21 (configuration not stated),29.5*,50.2,10.8%,?,33.8%
O=C(Nc1cccc(C(=O)O)c1)Nc1cccc2ccccc12,21.3*,28.6,nt,2.9%,241.9%
CC(O)C(=O)N/N=C/c1cccc(Cl)c1Cl (configuration not stated),19.8*,-17.9,17.5%,-4.0%,-18.5%
CCOC(=O)c1ccc(N=Nc2c(C)[nH]n(-c3ccccc3)c2=O)cc1,-1.6,-5.2,-3.7%,-5.9%,0.0%
Cc1ccc(S(=O)(=O)N(CC(=O)O)c2ccc(Cl)c(C(F)(F)F)c2)cc1,-2.2,-4.8,-1.6%,3.5%,0.2%
Cc1cc(-c2csc(Nc3ccccn3)n2)ccc1F,42.4*,115.9*,-13.2%,-21.0%,?
Cc1ccc(C(=O)OCC(=O)c2ccc(Cl)s2)s1,52.9*,83.3*,118.0%,-6.5%,nt
COc1ccc(-c2nc(CN3CCC(c4ccccc4)CC3)c(C)o2)cc1OC,-1.4,10.2,11.7µM*,3.5%,13.1µM*
CSc1nnc(CCCCCCCCc2nnc(SC)o2)o1,-3.7,-6.8,?,3.5%,13.1µM*
COc1cccc(NC(=O)[C@H](CC(C)C)NC(=O)N2CCn3c2nc2ccccc23)c1,-7.7,-5.9,?,25.3%,5.86µM*
